The text below walks through data of ChEMBL document CHEMBL3988442, “University of Dundee, Small-Polar-MMV Screening Library” (2021).

What all share (set-up): scale not given: direction of the effect not stated beside the values
The target of assay [1] is Protein translocase subunit SecA (Escherichia coli (strain K12)) (UniProt P10408). As to the kind of experiment: Assay to Identify E. coli SecA ATPase Inhibitors. Format: functional. The note with it: 30 µM.
The target of assay [2] is T1, Ubiquitin-activating enzyme e1, putative (Leishmania donovani (strain BPK282A1)) (UniProt E9BSI1).
T1 sequence (whole entry): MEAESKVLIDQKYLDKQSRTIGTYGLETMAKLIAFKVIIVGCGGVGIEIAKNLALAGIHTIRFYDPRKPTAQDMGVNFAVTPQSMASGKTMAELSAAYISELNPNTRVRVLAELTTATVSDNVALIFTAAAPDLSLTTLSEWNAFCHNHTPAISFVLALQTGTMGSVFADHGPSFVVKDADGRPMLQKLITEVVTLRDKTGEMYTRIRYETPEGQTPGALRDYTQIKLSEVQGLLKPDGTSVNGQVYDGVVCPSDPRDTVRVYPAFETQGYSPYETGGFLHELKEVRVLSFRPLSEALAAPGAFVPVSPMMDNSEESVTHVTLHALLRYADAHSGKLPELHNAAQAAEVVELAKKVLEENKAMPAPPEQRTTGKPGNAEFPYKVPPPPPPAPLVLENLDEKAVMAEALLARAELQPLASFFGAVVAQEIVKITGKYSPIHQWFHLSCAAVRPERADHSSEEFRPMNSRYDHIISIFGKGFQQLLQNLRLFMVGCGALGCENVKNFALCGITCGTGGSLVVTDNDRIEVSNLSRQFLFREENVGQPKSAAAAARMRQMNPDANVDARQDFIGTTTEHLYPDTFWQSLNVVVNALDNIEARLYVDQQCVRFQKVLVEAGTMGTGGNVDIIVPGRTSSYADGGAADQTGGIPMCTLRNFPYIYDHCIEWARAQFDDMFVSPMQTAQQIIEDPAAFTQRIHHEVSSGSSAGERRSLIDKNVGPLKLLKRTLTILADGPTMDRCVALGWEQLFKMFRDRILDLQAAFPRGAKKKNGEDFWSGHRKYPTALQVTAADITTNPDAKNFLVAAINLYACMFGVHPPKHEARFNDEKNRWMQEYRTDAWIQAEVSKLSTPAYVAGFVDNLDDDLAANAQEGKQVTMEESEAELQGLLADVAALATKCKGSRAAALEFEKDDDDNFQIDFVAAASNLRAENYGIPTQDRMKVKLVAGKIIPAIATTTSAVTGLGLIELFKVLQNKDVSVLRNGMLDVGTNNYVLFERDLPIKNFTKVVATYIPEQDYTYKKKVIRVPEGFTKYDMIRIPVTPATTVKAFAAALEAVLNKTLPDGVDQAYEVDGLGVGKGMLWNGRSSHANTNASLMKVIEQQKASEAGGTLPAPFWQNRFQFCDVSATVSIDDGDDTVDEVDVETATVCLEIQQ
Description: Leishmania donovani Ubiquitin Activating Enzyme (LdE1). It is filed as functional. The note with it: 30 µM.

Assay [3] deals with AMP-activated protein kinase, AMPK (Homo sapiens) (UniProt P54646+O43741+P54619+Q9UGJ0+Q9Y478+Q13131+Q9UGI9). As to the kind of experiment: AMP-dependent Kinase enzyme assay. An in vitro enzyme assay that detects ADP turnover that is directly proportional to AMPK activity. This uses naive AMPK that is activated during the assay with MK-8722. It is filed as functional. The note with it: 30 µM.

For assay [4], the target named is Sialic acid-binding Ig-like lectin 9 (Homo sapiens) (UniProt Q9Y336). As to the kind of experiment: Hs-Siglec9 ALPHAscreen SOP 20170721. The conditions noted are these: 10 µM. (Alpha assays give light when donor and acceptor beads are brought close together.)
Chain of Sialic acid-binding Ig-like lectin 9 (Homo sapiens) (Q9Y336 whole entry): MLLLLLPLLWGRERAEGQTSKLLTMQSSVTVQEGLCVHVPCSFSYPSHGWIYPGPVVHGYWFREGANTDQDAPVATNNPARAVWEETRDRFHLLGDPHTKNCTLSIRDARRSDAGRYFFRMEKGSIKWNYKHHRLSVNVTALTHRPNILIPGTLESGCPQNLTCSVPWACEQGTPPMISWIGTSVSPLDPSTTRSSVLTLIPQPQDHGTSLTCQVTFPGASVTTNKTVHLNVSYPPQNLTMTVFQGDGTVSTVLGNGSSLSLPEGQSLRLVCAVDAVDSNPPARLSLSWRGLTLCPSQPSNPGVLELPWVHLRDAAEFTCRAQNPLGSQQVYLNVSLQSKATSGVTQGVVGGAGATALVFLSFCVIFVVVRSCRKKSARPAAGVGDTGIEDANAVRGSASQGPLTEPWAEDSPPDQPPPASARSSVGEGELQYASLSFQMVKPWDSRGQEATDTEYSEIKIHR
For assay [5], the system named is Trypanosoma cruzi. As to the kind of experiment: Trypanosoma cruzi phosphomannomutase and mannose-1-phosphate guanylyltransferase assay. The note with it: 10 µM. It is filed as functional.
Assay [6] concerns the target T2, Arginase-2, mitochondrial (Homo sapiens) (UniProt P78540).
T2 sequence (whole entry): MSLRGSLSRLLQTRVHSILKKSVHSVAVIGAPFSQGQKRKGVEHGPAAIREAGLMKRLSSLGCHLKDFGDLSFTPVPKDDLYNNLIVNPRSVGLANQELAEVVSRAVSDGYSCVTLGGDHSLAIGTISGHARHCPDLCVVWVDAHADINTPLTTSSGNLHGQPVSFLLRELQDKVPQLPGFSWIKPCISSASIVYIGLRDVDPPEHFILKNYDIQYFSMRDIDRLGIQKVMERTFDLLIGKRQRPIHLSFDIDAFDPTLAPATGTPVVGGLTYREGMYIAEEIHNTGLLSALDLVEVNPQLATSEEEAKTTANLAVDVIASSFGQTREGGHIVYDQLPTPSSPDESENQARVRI
Description: in vitro enzyme assay to detect the production of urea directly proportional to the activity of Arginase II. Note: in the data most compounds retested in dose-response had high values. Format: functional. The note with it: 33.3 µM.

The target in assay [7] is T3, Proteasome subunit beta (Trypanosoma cruzi) (UniProt O96673).
T3 sequence (whole entry): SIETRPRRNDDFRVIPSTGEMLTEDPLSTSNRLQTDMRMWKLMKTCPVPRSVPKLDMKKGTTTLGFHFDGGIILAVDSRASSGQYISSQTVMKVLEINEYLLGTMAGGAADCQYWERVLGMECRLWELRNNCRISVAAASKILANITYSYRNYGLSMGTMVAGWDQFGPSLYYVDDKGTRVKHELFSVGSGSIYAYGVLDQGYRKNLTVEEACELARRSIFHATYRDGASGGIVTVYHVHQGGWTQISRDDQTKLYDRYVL
Description: Trypanosoma cruzi proteasome chymotrypsin-like activity (TcProtChymo) assay. Note: in the data most compounds retested in dose-response had high values. It is filed as functional. The note with it: 9.37 µM.

For assay [8], the species on record is Homo sapiens. As to the kind of experiment: To identify inhibition of the IFN signalling (Jak-Stat) pathway via expression of an eGFP reporter gene under the control of an IFN-stimulated response element (ISRE) containing MxA promoter. Format: functional. The conditions noted are these: 30 µM. A general note: In a reporter assay the amount or activity of a reporter protein is the signal.

The target of assay [9] is T4, Tyrosyl-tRNA synthetase, putative (Trypanosoma cruzi (strain CL Brener)) (UniProt Q4DSP6).
T4 sequence (whole entry): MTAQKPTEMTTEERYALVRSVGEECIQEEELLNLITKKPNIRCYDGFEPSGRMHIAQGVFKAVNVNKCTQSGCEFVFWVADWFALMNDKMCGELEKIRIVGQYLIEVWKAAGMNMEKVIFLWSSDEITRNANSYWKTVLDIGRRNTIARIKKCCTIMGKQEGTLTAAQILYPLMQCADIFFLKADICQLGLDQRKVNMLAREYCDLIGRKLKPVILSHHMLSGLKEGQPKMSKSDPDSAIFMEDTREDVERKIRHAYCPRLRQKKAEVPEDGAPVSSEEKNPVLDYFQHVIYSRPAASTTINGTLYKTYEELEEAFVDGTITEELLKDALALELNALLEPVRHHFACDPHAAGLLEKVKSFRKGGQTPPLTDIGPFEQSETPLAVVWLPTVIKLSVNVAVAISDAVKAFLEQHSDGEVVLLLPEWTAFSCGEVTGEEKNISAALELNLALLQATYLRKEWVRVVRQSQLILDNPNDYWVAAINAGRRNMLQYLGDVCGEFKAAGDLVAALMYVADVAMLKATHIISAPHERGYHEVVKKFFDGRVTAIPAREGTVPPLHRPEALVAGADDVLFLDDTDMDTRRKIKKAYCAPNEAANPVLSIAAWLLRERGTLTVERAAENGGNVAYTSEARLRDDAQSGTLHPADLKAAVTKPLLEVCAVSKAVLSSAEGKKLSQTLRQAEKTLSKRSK
Description: Trypanosoma cruzi tyrosyl tRNA synthetase (TcYRS) _High Tyrosine SOP. Note: in the data most compounds retested in dose-response had high values. Format: functional. The note with it: 30 µM.

Assay [10] deals with T4, Tyrosyl-tRNA synthetase, putative (Trypanosoma cruzi (strain CL Brener)). Description: Trypanosoma cruzi tyrosyl tRNA synthetase (TcYRS) SOP. It is filed as functional. The conditions noted are these: 30 µM.
For assay [11], the target named is Chromo domain-containing protein 1 (Saccharomyces cerevisiae (strain ATCC 204508 / S288c) (Baker's yeast)) (UniProt P32657). As to the kind of experiment: ScCHD-1 Enzyme Inhibition Assay. Note: in the data most compounds retested in dose-response had high values. It is filed as functional. The note with it: 30 µM.
Chain of Chromo domain-containing protein 1 (Saccharomyces cerevisiae (strain ATCC 204508 / S288c) (Baker's yeast)) (P32657 whole entry, the tested form may be a part): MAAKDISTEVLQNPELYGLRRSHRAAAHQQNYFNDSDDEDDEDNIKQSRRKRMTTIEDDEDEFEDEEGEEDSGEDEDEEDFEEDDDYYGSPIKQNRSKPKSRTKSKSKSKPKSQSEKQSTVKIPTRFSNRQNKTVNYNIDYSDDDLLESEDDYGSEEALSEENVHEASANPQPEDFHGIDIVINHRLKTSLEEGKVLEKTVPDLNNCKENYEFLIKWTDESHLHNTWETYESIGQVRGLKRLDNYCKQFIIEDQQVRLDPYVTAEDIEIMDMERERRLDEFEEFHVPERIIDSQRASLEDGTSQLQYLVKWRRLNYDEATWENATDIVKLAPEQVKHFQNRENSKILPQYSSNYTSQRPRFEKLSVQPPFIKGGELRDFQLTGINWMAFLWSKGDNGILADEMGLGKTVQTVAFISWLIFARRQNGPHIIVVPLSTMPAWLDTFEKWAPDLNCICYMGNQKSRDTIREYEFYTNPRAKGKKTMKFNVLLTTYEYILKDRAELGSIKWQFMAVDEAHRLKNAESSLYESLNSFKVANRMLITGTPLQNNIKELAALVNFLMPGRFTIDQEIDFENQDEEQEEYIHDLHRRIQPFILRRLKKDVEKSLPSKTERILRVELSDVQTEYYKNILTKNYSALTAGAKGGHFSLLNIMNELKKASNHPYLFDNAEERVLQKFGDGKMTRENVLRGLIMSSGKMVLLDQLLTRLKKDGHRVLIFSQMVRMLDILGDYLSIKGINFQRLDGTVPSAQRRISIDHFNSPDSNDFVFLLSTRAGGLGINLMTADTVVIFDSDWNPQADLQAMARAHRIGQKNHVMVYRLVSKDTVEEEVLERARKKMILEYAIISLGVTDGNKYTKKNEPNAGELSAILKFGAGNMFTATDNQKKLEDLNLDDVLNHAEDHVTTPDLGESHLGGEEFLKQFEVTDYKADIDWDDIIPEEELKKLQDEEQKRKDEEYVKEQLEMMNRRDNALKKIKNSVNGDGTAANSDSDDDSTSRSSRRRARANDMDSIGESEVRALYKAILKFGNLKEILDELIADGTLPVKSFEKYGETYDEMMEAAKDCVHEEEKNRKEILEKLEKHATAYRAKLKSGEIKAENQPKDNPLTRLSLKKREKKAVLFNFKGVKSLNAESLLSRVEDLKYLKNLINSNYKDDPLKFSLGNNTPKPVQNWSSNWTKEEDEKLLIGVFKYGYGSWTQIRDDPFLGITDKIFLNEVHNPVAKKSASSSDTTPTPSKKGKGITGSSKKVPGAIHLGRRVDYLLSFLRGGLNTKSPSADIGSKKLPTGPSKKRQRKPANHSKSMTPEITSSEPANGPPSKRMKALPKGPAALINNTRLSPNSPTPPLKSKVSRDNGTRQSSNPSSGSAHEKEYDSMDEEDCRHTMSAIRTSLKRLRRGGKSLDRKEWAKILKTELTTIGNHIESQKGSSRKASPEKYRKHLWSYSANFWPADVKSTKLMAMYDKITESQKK

For some of these results: Results with a measured potency or affinity are listed apart.

Chain of Protein translocase subunit SecA (Escherichia coli (strain K12)) (P10408 whole entry): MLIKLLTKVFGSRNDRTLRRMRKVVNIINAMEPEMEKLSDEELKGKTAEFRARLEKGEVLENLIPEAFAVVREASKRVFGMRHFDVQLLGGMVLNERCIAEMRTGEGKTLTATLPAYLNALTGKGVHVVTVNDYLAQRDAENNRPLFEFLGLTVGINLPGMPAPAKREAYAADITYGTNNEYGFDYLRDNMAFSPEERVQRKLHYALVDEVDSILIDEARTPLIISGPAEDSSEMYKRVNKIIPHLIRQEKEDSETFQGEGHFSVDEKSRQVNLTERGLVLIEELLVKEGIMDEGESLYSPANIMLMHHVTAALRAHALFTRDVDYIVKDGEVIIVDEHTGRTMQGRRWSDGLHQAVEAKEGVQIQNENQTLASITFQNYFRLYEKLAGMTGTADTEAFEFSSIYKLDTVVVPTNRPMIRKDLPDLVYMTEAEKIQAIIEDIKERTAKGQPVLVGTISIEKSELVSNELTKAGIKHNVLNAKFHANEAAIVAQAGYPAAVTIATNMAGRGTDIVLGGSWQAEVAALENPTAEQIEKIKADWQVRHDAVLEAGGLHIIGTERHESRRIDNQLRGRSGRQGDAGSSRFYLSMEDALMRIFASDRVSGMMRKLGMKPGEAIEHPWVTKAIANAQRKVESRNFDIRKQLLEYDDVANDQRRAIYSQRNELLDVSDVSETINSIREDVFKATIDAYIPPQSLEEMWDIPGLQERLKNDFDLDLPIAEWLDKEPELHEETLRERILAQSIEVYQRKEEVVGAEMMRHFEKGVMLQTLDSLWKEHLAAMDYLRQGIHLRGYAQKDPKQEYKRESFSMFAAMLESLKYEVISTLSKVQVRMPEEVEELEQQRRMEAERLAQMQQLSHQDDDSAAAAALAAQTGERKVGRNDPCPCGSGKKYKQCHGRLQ

As to `O=C(CN1CCNCC1)N1CC[C@@H](c2ccc3ccccc3c2)[C@H](O)C1`, the Percent Effect in assay [1] was -0.963%; in assay [2], 8%; in assay [3], -4.87%; in assay [4] it was 12.2%; in [5], 0.876%; in assay [6] it was 2.08%. The Percent Effect in [7] is 14.7%; in assay [8] it was 10.1%; in [9], 7.1%; in assay [10], 13.6%; in assay [11] it was -3.45%.

In the case of `CN(CCNC(=O)N1CCN(Cc2ccon2)CC1)c1ccccc1`, the Percent Effect is -4.87% in assay [1]; 5.33% in [2]; -2.4% in assay [3]; 0.269% in [4]; -5.75% in assay [5]; 2.6% in [6]. Further, the Percent Effect is 12.2% in assay [7]; -1.26% in [8]; 3.83% in assay [9]; 3.7% in [10]; -4.99% in [11].

Regarding `CNc1cc(C2CCCN2Cc2ccccc2OCC(=O)O)ccn1` (stereo not drawn), the Percent Effect is -3.95% in [1]; 1.35% in assay [2]; 11.6% in [3]; 2.57% in [4]; -3.16% in [5]; 0.232% in [6]. Also, the Percent Effect in assay [7] is 2.34%; in [8] it was 4.49%; in assay [9], 5.38%; in assay [10] it was 9.09%; in assay [11], -8.55%.

For the compound `CO[C@H]1CCN(c2ncccn2)[C@H]1Cc1ccccc1`, the Percent Effect is 1.4% in assay [1]; 2.6% in [2]; -1.1% in [3]; 7.23% in [4]; -3.25% in [5]; -13.8% in assay [6]. Further, the Percent Effect was 16% in assay [7]; 13.8% in [8]; 5.38% in assay [9]; 8.64% in assay [10]; -1.72% in [11].

For the compound `O=C(NCCNc1ccccn1)N1CCSCC1`, the Percent Effect in assay [1] was -7.13%; in assay [2] it was 5.41%; in assay [3] it was 23.3%; in [4], -0.67%; in assay [5] it was -4.43%; in assay [6], 0.802%. Besides, the Percent Effect in assay [7] is 6.67%; in assay [8], 5.29%; in [9], 1.48%; in assay [10] it was 1.24%; in [11] it was -1.12%.

As for `O=C(C1CCC1)N1CCCC1c1nnc2n1CCCCC2` (stereo not drawn), the Percent Effect in [1] is -0.546%; in [2] it was 13.5%; in assay [3], -1.97%; in assay [4] it was -4.28%; in assay [5], 2.34%; in assay [6] it was 33.3%. Moreover, the Percent Effect in [7] worked out at 9.89%; in [8] it was 27.9%; in assay [9] it was 11.9%; in assay [10] it was 15.8%; in [11], 2.32%.

Take `Cc1ccc(CNCC2CCc3nnc(C(C)C)n3C2)s1` (stereo not drawn): the Percent Effect in assay [1] was -1.99%; in assay [2], -1.39%; in [3], -8.87%; in assay [4], -3.91%; in [5] it was -1.46%; in assay [6], -3.97%. Besides, the Percent Effect in assay [7] was 4.56%; in [8] it was -6.98%; in assay [9], 1.05%; in [10], 0%; in assay [11], -1.15%.

Regarding `COCCn1ccc(NC(=O)Nc2ccc(C(N)=O)c(F)c2)n1`, the Percent Effect in [1] is -4.16%; in [2] it was -7.89%; in assay [3] it was 10.9%; in [4], -0.377%; in [5], -3.41%; in assay [6], -4.73%. The Percent Effect in assay [7] is 13.3%; in assay [8] it was -2.4%; in assay [9] it was 0%; in [10] it was 0%; in assay [11], 75.5%.
